High-throughput results as filed in PubChem.
NS1 inh = influenza NS1 inhibition. actives 0.4% (n = 270,000). AID 2326. Potency, µM (doses to about 46.1 µM), inactives show at the highest dose activity, positive = more growth; also: potency is read from the fitted curve at half-maximal effect; actives are rising curves; nearly all actives have a fitted effect of over 50% in size
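Growth recovery, yeast-based: influenza A NS1 expressed in S. cerevisiae causes slow growth, and suppressors are detected by OD600. The parent strain without NS1 is used as positive control.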
Pf growth 48h = inhibits P. falciparum growth in the first generation, 48 h; P. falciparum luciferase growth in erythrocytes, 48 h; Potency, µM (highest dose often 28.7 µM), without a hit: at the highest dose activity change, negative = inhibition, most hits filed as inhibitors; actives 5.9% (n = 310,000); active = well fitted inhibition curve with a large enough effect; inconclusive = small, poorly fitted or top-dose-only effect, or another doubt; inactive = no such curve, though single readings can be large or run the other way; also: potency is read from the fitted curve at half-maximal effect; % is scaled to controls: 0 for no effect and ±100 for the full control effect
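Firefly luciferase activity from engineered P. falciparum reports growth; inhibitors lower the luminescent signal. Cultures contained 2% hematocrit erythrocytes at 0.1% final parasitemia.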
SARS PLpro yeast = SARS-CoV PLP inhibition in yeast; S. cerevisiae expressing SARS-CoV PLpro, growth rescue; Potency, µM (doses to about 32.9 µM), for inactives: at the top dose activity, positive = growth rescue, most hits filed as activators; actives 0.19% (n = 330,000); also: potency is read from the fitted curve at half-maximal effect; 0% is about no effect; nearly all actives have a fitted effect of over 55% in size
CHX counter = affects cycloheximide protein synthesis inhibition readout, counter-screen; cell reporter, cycloheximide protein synthesis inhibition counterscreen; max response, %; actives 12% (n = 300,000); AID 2314; in the data active = max response mostly above about 13%, no sharp cut-off; inactive = mostly below about 14%; also: read at 38.3 µM for the half of the compounds with a filed dose; 0% is about no effect
Pf growth 96h = inhibits malaria parasite growth, 96 h | P. falciparum luciferase reporter growth, 96 h | Potency, µM (doses to about 28.7 µM), without a hit: top-dose activity change, negative = inhibition, hits mostly inhibitors | actives 6.9% (n = 320,000); active = well fitted inhibition curve with a large enough effect; inconclusive = small, poorly fitted or top-dose-only effect, or another doubt; inactive = no such curve, though single readings can be large or run the other way; also: potency is read from the fitted curve at half-maximal effect; % is scaled to controls: 0 for no effect and ±100 for the full control effect
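96 h incubation, 37 C, 5% CO2, of luciferase-reporter P. falciparum-infected RBCs (2% hematocrit, 0.05% parasitemia final) with test compounds; endpoint luminescence.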
Shiga toxin inh = inhibitors of Shiga toxin in Vero cells; actives 9.2% (n = 290,000); inhibition, % at 38.7 µM; Vero cells, Shiga toxin protein synthesis inhibition reporter; in the data active = inhibition mostly above about 28%, no sharp cut-off; inactive = mostly below about 43%; also: 0% is about no effect
* marks the source's active call; other numbers are inactive results; u = inconclusive; x = not tested or not shown; [ ] = another dose, or the depositor's remark. Rows were chosen to be rich in hits. Some 21% of all compounds tested hit in one or more screens of this group. Unless noted, calls follow the shape of the full dose curve.

SMILES	NS1 inh	Pf growth 48h	SARS PLpro yeast	CHX counter	Pf growth 96h	Shiga toxin inh
O=C(CSc1cccc[n+]1[O-])Nc1cc(S(=O)(=O)N2CCOCC2)ccc1N1CCOCC1	11%	-2%	-9%	49*	-6%	14
COc1cccc(NC(=S)N2CCn3cccc3C2c2cccnc2)c1 (stereo not given)	2%	u	5%	6	-14%	33*
CCCCc1cc(=O)oc2cc(C)cc(OCC(=O)Nc3ccccn3)c12	-11%	4.1µM*	-8%	21*	u	61*
CC(C)CCN1C(=O)c2ccc(C(=O)Nc3ccccc3C(=O)O)cc2C1=O	-2%	18%	-3%	7	42%	0
CC1C(=NO)C(C)C(c2ccc(N(C)C)cc2)NC1c1ccc(N(C)C)cc1 (stereo not given)	-8%	u	-1%	-1	1.9µM*	-6
Cc1ccc(N=Nc2c(N)nn3c(C)cc(C)nc23)cc1	6%	25%	22%	21*	6%	15
CCSc1ccccc1C(=O)N=C1NC(=O)CC2C(=O)NCCN12 (stereo not given)	x	-9%	1%	-1	28%	9
Cn1c(SCC(=O)Nc2cc([N+](=O)[O-])ccc2F)nnc1C(F)(F)F	8%	19%	-12%	-2	18%	16
CCc1ccccc1NC(=S)NCC1CCN(c2ccc(OC)cc2)C1 (stereo not given)	-31%	12µM*	0%	1	u	2
COC(=O)C(C)Oc1ccc(=O)[nH]n1 (stereo not given)	5%	40%	1%	8	-29%	-16
Cc1cc(Cl)ccc1C(=O)C1CCCN(C(=O)/C=C/c2cnn(C)c2)C1 (stereo not given)	-4%	8%	-1%	1	4.1µM*	-9
Cc1ccc(CN(c2ccc(C(=O)N3CCCC3)cc2)S(C)(=O)=O)cc1	-10%	8%	2%	-1	31%	-5
Cc1ccc(CSCCNC(=O)c2ccc(NS(C)(=O)=O)cc2)cc1	2%	2%	2%	21	31%	-21
COc1cccc(-c2nc(NC(C)C)c3ccccc3n2)c1O	-135%	u	-22%	-4	u	-6
Cc1ccc(NC(=O)CCc2ccc(S(=O)(=O)N3CCOCC3)cc2)c(Cl)c1	x	x	-1%	x	x	x
COc1ccccc1C(=O)NNS(=O)(=O)c1ccc(F)cc1	-3%	3%	4%	-1	4.1µM*	x
CN(C(=O)CSc1nc2ccccc2[nH]1)C1CCS(=O)(=O)C1 (stereo not given)	x	-3%	-9%	x	22%	x
COCCn1c(=O)[nH]c2cc(C(=O)N3CCN(c4ccccc4OC)CC3)ccc2c1=O	-9%	u	8%	-3	u	10
CC(=O)CC1=NC(C)(C)Cc2ccccc21	x	39%	0%	7	u	-13
Cc1cccc(N2N=C(C(=O)Nc3ccc(Cl)c(S(=O)(=O)N4CCOCC4)c3)CCC2=O)c1	x	12µM*	5%	x	u	x
CN(C)CCCNc1nc2sc3c(c2c(=O)n1CCc1ccccc1)CCCCC3	2%	6.6µM*	0%	2	4.1µM*	-10
CC(C)(C)C(=O)Oc1ccc(S(=O)(=O)Nc2ccccc2C(=O)NCC(=O)O)cc1	x	-4%	x	x	13µM*	x
C#CCNc1ccc([N+](=O)[O-])cc1	x	38%	-3%	16*	-5%	22
CC(C)(C)c1ccc(C(=O)N2CCCN(c3ccc([N+](=O)[O-])cn3)CC2)cc1	-5%	u	1%	4	12µM*	-3
COc1ccc(C2=NOC(CN3C(=O)c4ccccc4S3(=O)=O)C2)cc1 (stereo not given)	u	117%	1%	64*	-8%	125*
SMILES	NS1 inh	Pf growth 48h	SARS PLpro yeast	CHX counter	Pf growth 96h	Shiga toxin inh
O=C(CNC(=O)c1ccccn1)N=Nc1c(O)[nH]c2ccccc12	-3%	u	-4%	22	-7%	47*
Cc1ccccc1-c1noc(-c2ccccc2C(=O)NCc2ccco2)n1	-4%	-12%	-1%	18*	-17%	60*
O=C(O)c1sc2cc(C(F)(F)F)cnc2c1-c1ccccn1	x	349%	-5%	-2	u	-4
COc1cc(C(=O)NCc2cn3ccsc3n2)cc(OC)c1OC	12%	x	x	x	x	x
CCOc1ccc(CNc2ccc3c(c2)ncn3C(C)(C)C)cc1	-6%	u	8%	24*	136%	40*
CC(Sc1nnc(-c2ccccc2F)n1C)C(=O)NC1CCCCC1 (stereo not given)	x	-5%	-12%	x	-2%	x
COc1ccc(NC(=O)CCCN2C(=O)CN(C)C2=O)cc1Cl	x	11%	5%	x	30%	x
C(=N\N1CCN(c2ccccn2)CC1)/c1ccco1	x	89%	0%	22*	u	44*
CCN1CCN(CC(=O)Nc2nc3ccc(OC)cc3s2)CC1	-1%	x	14%	-3	u	4
CCOc1ccc(/C(O)=C2/C(=O)C(=O)N(CCN(CC)CC)C2c2ccco2)cc1 (stereo not given)	-9%	56%	12%	-1	u	10
COc1cc2[nH]c(=S)nc(NCc3ccc(C)cc3)c2cc1OC	-1%	u	-2%	-2	13µM*	-10
COc1ccc(C2C=C3CNS(=O)(=O)C3CC2OC(=O)c2cccs2)cc1 (stereo not given)	x	x	x	9	x	-11
Cc1ccc(OC(=O)c2oc3ccc(F)cc3c2C)c(C)c1	-45%	-4%	-26%	35*	96%	46
Cc1cc(C(=O)CSc2nncs2)c(C)n1Cc1ccco1	x	0%	1%	38*	219%	109*
COc1ccc(C(=O)/C=C\N2CCOCC2)cc1	-100%	1%	-9%	16	u	-15
COCCNC(=O)C(c1ccncc1)N(C(=O)Cn1nnc2ccccc21)c1ccc(OC)cc1 (stereo not given)	-5%	-8%	1%	-3	-27%	-10
Cc1ccn(CC(=O)N2CCCC(N3CCN(c4ccc(F)cc4)CC3)C2)n1 (stereo not given)	-1%	u	4%	-2	0%	-6
CC(C)[C@H](NC(=O)c1ccco1)C(=O)OCC(=O)NC12CC3CC(CC(C3)C1)C2	x	8%	6%	21*	-2%	59*
Cc1cc(C)cc(N(CCC#N)C(=O)COC(=O)c2ccc(OCc3c(C)noc3C)cc2)c1	x	u	0%	x	10µM*	x
CCCOc1cccc(C(=O)NC(=S)Nc2ccccc2)c1	18%	57%	28%	5	-2%	18
Cc1ccc(NC(=O)CCc2c(C)nn(-c3ccc(N4CCCCC4)nn3)c2C)cc1	-20%	43%	-1%	53*	u	86*
